# Reference: PubChem BioAssay (NCI)
# The panel holds about 79,000 compounds, 15% with a hit somewhere; the sample as a whole holds those more often. A number with no mark means an inactive call. Calls of active or inactive are those of the source. Cut-off read from the data, not from the text of the source: active = growth inhibition above about 70%; inactive = the rest.
# How the values were obtained:
# [1] = NCI Yeast Anticancer Drug Screen. Data for the rad50 strain (AID 155);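 note: 0% = growth of vehicle-only cultures of the same strain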; conditions: S. cerevisiae rad50 strain growth inhibition; at 50.0 µM; hits give high values
# Procedure, shortened: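 Genetically altered yeast (DNA repair pathway); compound treatment; growth inhibition vs vehicle ctrl.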
# [2] = NCI Yeast Anticancer Drug Screen. Data for the mec2-1 strain (AID 157); conditions: S. cerevisiae mec2-1 strain, at 50.0 µM, hits give high values
# Procedure, shortened: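 Compounds were applied to mec2-1 yeast cells. Their growth was then compared with that of vehicle-treated cultures to give growth inhibition.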
# [3] = NCI Yeast Anticancer Drug Screen. Data for the sgs1 mgt1 strain (AID 161);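 note: 0% = growth of cultures given vehicle only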; conditions: S. cerevisiae sgs1 mgt1 strain, at 50.0 µM, hits give high values
# Procedure, shortened: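 Growth of a repair-deficient yeast mutant was monitored after compound treatment and expressed as inhibition relative to vehicle-treated cultures.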
# [4] = NCI Yeast Anticancer Drug Screen. Data for the cln2 rad14 strain (AID 165);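 note: 0% = growth equal to vehicle treated cultures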; conditions: S. cerevisiae cln2 rad14 strain, at 50.0 µM, hits give high values
# Procedure, shortened: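 Strain: cln2 rad14 yeast, altered in cell cycle control and DNA damage repair. Read-out: growth inhibition vs vehicle.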
# [5] = NCI Yeast Anticancer Drug Screen. Data for the bub3 strain (AID 167); conditions: S. cerevisiae bub3 mutant strain, at 50.0 µM, hits give high values
# Procedure, shortened: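 Yeast carrying a defined mutation is treated with each compound, and growth is compared with that of vehicle-exposed cells to give inhibition.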
# [6] = NCI Yeast Anticancer Drug Screen. Data for the mlh1 rad18 strain (AID 175); conditions: S. cerevisiae mlh1 rad18 strain growth inhibition; at 50.0 µM; hits give high values
# Procedure, shortened: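 A repair-deficient yeast strain is exposed to test compound, and growth is scored relative to vehicle-treated controls.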
Structure (SMILES),growth inhibition [1],growth inhibition [2],growth inhibition [3],growth inhibition [4],growth inhibition [5],growth inhibition [6]
COC1/C=C\C=C(/C)C(=O)Nc2cc3nc4cccc(Br)c4oc-3c(c2=O)CC(C)CC(OC)C(O)C(C)/C=C(\C)C1OC(N)=O (centres undefined),33.1%,21.8%,26.2%,21.9%,44.1%,16.5%
O=C(O)CC1SC2(C(=O)N(Cc3ccccc3)c3ccccc32)N(c2ccccc2)C1=O (centres undefined),45.4%,29.8%,32.5%,-8.55%,8.55%,53%
O=C(C(=O)c1ccco1)c1ccco1,64.1%,-0.45%,34.1%,-24.6%,21.1%,35%
CC(C)CN(CC(C)C)C(=O)C1CCCC[C@@H]1C(=O)O (some centres undefined),16.9%,15.2%,5.8%,18.7%,16.4%,22.4%
CCN(CC)CC1CCCCCCCCCCC1=O (centres undefined),-30.3%,-17.9%,-32.7%,17.4%,-44%,-28.9%
CCCNc1ncnc2[nH]ncc12,-44.1%,-25.9%,-39.9%,-23%,-42.2%,-32%
c1ccc2c(c1)CCN2CCN1CCc2ccccc21,9.4%,-12.4%,20.1%,-7.6%,40.2%,11.6%
OC(CC1CCCCN1)c1ccc2c(c1)oc1ccccc12 (centres undefined),71.7% (active),56.9%,62.2%,56.2%,73.8% (active),75.6% (active)
O=C(O)CCC(=O)c1ccc[nH]1,7.3%,-23.2%,-30.1%,19.2%,15.1%,-19.1%
C/C(=N\NC(=S)Nc1ccc(S(=O)(=O)O)cc1)c1ccccn1,21.3%,18.4%,34.5%,19.1%,33.2%,50.5%
C=CCNC(=S)/N=C/c1c(O)c2ccccc2oc1=O,-33.5%,-29.6%,-43%,-33.6%,-53%,-46.9%
OC(CNCCc1ccccc1)COc1cccc2ccccc12 (centres undefined),86.2% (active),92% (active),96.9% (active),98.5% (active),88% (active),97.2% (active)
Cc1ncc([N+](=O)[O-])n1CCN(C)CCCCn1ccnc1[N+](=O)[O-],-0.3%,-1.2%,-5%,-3.75%,7.7%,-57.9%
O=C1CC(C(F)(F)F)(C(F)(F)F)O1,11.3%,19.4%,-8.75%,-58.2%,13.6%,-19%
CCOC(CN=CC1CCC=CO1)OCC (centres undefined),10.9%,-5.35%,2.85%,-1.55%,-1.5%,6.65%
O=C(CC(=O)N1N=C(n2ccc3ccccc32)CC1c1ccccc1)Nc1cccc(Cl)c1 (centres undefined),-35.5%,-15.3%,-11.8%,12.1%,-3.5%,-5.85%
COC(=O)C(C)(N)Cc1ccc(O)c(C)c1 (centres undefined),3.6%,10.8%,0.5%,-10.3%,-4.05%,-9.9%
COc1cc2c(cc1OC)C(C(CO)CO)N(CC(O)CCl)CC2 (centres undefined),-25.6%,-16.1%,-26%,-6.65%,-13.9%,-30.8%
N#C/C(=C\Nc1ccccn1)C(=O)c1ccco1,6.85%,-19.8%,-19.6%,-0.5%,-55.9%,-3.05%
